High-throughput results (PubChem BioAssay)
This is a sample that favours compounds with a hit; in the whole collection about 6.5% have one here.
VACV mCherry inh: vaccinia inhibition (mCherry reporter). AID 720579. Potency, µM (titrated, usually from 36.5 µM), inactives show at the top dose activity change, negative = inhibition, most hits filed as inhibitors. 0.63% of 310,000 active. Vaccinia virus mCherry reporter infection, fluorescence; calls by dose curve; tested in A549 cells; note: potency is the fitted concentration of half-maximal effect; nearly all actives have a fitted effect of over 35% in size
HCMV antiviral: inhibitors of human cytomegalovirus. AID 1259415. activity change, negative = inhibition, % at 57.5 µM. HFF cells, HCMV-luciferase reporter, 72 h; active compounds read low. 4.5% of 410,000 active; in the data active = activity change below about -60%; inconclusive = no clear call, values can overlap the other calls; inactive = above about -39%
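After 16 h attachment at 37C, HFF cells received test compound and HCMV-luciferase (1 PFU/cell); reporter luminescence read 72 h later, data normalized against buffer-only and known inhibitor Salinomycin.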
FMDV antiviral: foot and mouth disease virus antiviral activity. FMDV antiviral cell-based qHTS. Potency, µM (top dose mostly 57.9 µM), for the others: at the highest dose activity change, negative = inhibition, usual class: inhibitors. 1.2% of 410,000 active. AID 1159524; calls by dose curve; tested in HEK293T cells; note: read-out not given here; potency is the fitted concentration of half-maximal effect; nearly all actives have a fitted effect of over 45% in size
Marburg entry inh: blocks Marburg virus binding to or entry into cells | Marburg virus pseudotyped entry inhibition, cell reporter | Potency, µM (series often up to 37.8 µM), inactives show at the highest dose activity change, negative = inhibition, actives largely listed as inhibitors | 1.8% of 300,000 active | AID 540276; calls by dose curve; tested in HEK293 cells; note: potency is the fitted concentration of half-maximal effect
Vaccinia Venus: vaccinia inhibition (Venus reporter). Potency, µM (doses to about 36.5 µM), inactives show top-dose activity change, negative = inhibition, usual class: inhibitors. AID 720580. Vaccinia virus Venus reporter expression, fluorescence. 0.46% of 330,000 active; calls by dose curve; tested in A549 cells; note: potency is the fitted concentration of half-maximal effect; nearly all actives have a fitted effect of over 30% in size
Lassa entry inh: blocks Lassa virus binding to or entry into cells; Lassa virus pseudotype entry inhibition, cell reporter; Potency, µM (doses to about 37.9 µM), without a hit: at the top dose activity change, negative = inhibition, actives largely listed as inhibitors; 1.2% of 300,000 active; AID 540256; calls by dose curve; tested in HEK293 cells; note: potency is the fitted concentration of half-maximal effect; nearly all actives have a fitted effect of over 50% in size
* hit, by the source's call; i = inactive; ? = inconclusive; . = not tested or not shown; [ ] = remark or other dose. % is set by controls: 0 for no effect and ±100 for the full control effect.

SMILES	VACV mCherry inh	HCMV antiviral	FMDV antiviral	Marburg entry inh	Vaccinia Venus	Lassa entry inh
O=C1CCC[C@H]2[C@@H](Cc3ccccc3)[C@H](NCc3ccccc3)CC[C@]23CCCN13	.	-9.1	.	.	.	.
CCN(CC)CCn1c(=N)n(CC(=O)c2ccc(Br)s2)c2ccccc21	?	-97.4*	-24.7%	7.08µM*	-27.7%	?
Cc1ccc(NC(=O)OCCN(C)C(=O)Nc2ccc(C)cc2C)c(C)c1	.	-34.7	.	.	.	.
O=[N+]([O-])c1cccc(C=Nc2cccc3ccccc23)c1O	?	29.1	-4.2%	?	-4.5%	6.1%[46.1 µM]
C=CCNC(=O)C(=O)Nc1ccc2c(c1)N(S(=O)(=O)c1cccs1)CCC2	?	-8.5	-5.3%	?	?	8.91µM*
COc1ccccc1NC(=O)c1sc(-c2ccc(Cl)cc2)cc1N	-4.2%[7.34 µM]	15.2	3.5%	9.3%[46.1 µM]	-8.1%[7.34 µM]	27.8%[46.1 µM]
O=C(N/N=C\C=C\c1ccc([N+](=O)[O-])o1)c1cccs1	10µM*	-64.8*	1.7%	?	?	?
COc1c2ccc(OCC/C(C)=C/C(=O)C=C(C)C)cc2nc2occc12	-30.6%	-101.1*	-12.4%	.	?	.
COc1ccc(C2=Nn3c(nnc3-c3ccccn3)SC2)cc1OC	.	79.5	-25.4%	-5.1%	.	-15.7%
Cc1cc(NO)c(C(C)C)cc1N=O	?	-64.6*	22.4µM*	-26.7%	-22.1%	14.9%
COc1cccc(CNC(=O)COC(=O)c2ccc(S(C)(=O)=O)c([N+](=O)[O-])c2)c1	-13.7%	.	.	.	-17.1%	.
CN1CCN(C(=O)c2cc(Cl)cc(Cl)c2NC(=O)c2ccco2)CC1	.	-32.5	-11.2%	-1.1%	.	-5.8%
COc1cc(C2c3c(-c4ccccc4O)n[nH]c3C(=O)N2Cc2ccco2)cc(OC)c1OC (stereo unspecified)	.	-4.2	-12.4%	.	.	.
COc1ccc(-c2cc3nc(C)c(CCC(=O)N4CCN(c5cc(C)ccc5C)CC4)c(C)n3n2)c(OC)c1	?	2.3	28.2µM*	-1.5%[46.1 µM]	?	12.7%[46.1 µM]
CCOc1c(Br)cc(CNC2CCCCCCC2)cc1OC	.	-10.7	?	.	.	.
CCCCCCCCCCCCCCCC[N+](C)(C)Cc1ccc(F)cc1	-24.0%	-89.3*	-8.6%	?	?	?
COc1ccc(OC2CCN(S(=O)(=O)c3cccc(F)c3)CC2)cc1	19.7%	-97.4*	?	-2.8%[46.1 µM]	10.3%	-27.6%[46.1 µM]
CCOc1cc(C(Nc2cc(C)ccn2)c2ccc3cccnc3c2O)ccc1OC (stereo unspecified)	i[7.34 µM]	-96.6*	-18.3%	?	-8.6%[7.34 µM]	5.62µM*
O=C(Nc1ccc(OC(F)F)c(Cl)c1)Nc1ccc2c(c1)OCO2	.	15.7	-9.4%	-3.5%	.	-25.0%
C=CC[C@@H]1C=C[C@H](ON=C(C)CCN2CCCc3nc(C)c(C)cc32)[C@H](CO)O1	.	.	.	23.1%[14.2 µM]	.	.
O=C(N/N=C/C=C/c1ccccc1)c1cc2c(ccc3ccccc32)o1	.	?	?	4.47µM*	-6.5%	7.94µM*
ClCCn1cnc2c(SCc3ccccc3)ncnc21	?	-64.4*	7.3%	0.891µM*	31.3%	?
COc1cc2c(cc1OC)C(c1ccc(-c3ccc(Cl)c(Cl)c3)o1)=NCC2	-22.1%	-12.6	17.8µM*	5.8µM*	?	5.8µM*
CC(=O)Nc1cccc(C#Cc2cncnc2Nc2ccc(OCc3cccc(F)c3)c(Cl)c2)c1	.	.	.	.	.	15.8µM*
COc1ccc(OC)c(Nc2cc(C)c3ccccc3n2)c1	.	-4.4	-2.9%	.	.	.
SMILES	VACV mCherry inh	HCMV antiviral	FMDV antiviral	Marburg entry inh	Vaccinia Venus	Lassa entry inh
Cc1cccc(C(=O)N[C@H](C(=O)Nc2ncc(C)s2)C(C)C)c1	12.6µM*	-106.9*	40.1%	4.7%[46.1 µM]	?	.
CN(C1CCCCC1)S(=O)(=O)c1ccc(NC(=O)c2ccco2)cc1	.	-35.8	-7.2%	-5.9%	-13.6%	11.2µM*
Cc1cc(C(C)(C)C)oc1C(=O)N(CC(=O)NC1CCCC1)Cc1ccccc1	-9.6%	-24.0	.	-17.9%	-4.5%	-5.8%
COc1cc2c(NC3CCN(C)CC3)nc(N3CCCN(C)CC3)nc2cc1OCC1CCCNC1 (stereo unspecified)	-15.4%	.	.	.	-28.0%	.
CCn1c(SCc2cccc(Br)c2)nnc1-c1nonc1NC(C)=O	-15.4%	-14.3	-28.0%	3.0%[46.1 µM]	-20.9%	8.5%[46.1 µM]
CC1=C(O)C(=O)C=C2C1=CC=C1C2(C)CCC2(C)C3CC(C)(C(=O)O)CCC3(C)CCC12C (stereo unspecified)	22.4µM*	-77.5*	-10.9%	2.82µM*	10µM*	?
CCOc1ccc(Nc2nc(N)c3ccccc3n2)cc1	?	-2.3	8.91µM*	4.47µM*	?	?
Cc1ccccc1Cn1c(C)nc2ccccc21	-0.8%	-86.7*	?	?	-7.8%	?
COc1ccccc1CNc1cc(-c2ccoc2)ncn1	.	.	9.7%	.	.	.
CC(=O)Nc1ccc2nc(NC(=O)COc3ccccc3Cl)sc2c1	-0.5%	70.9	55.2%	?	1.9%	17.0%
Cc1ccc(C(=O)O)cc1N1C(=O)c2cccc3c([N+](=O)[O-])ccc(c23)C1=O	.	-99.8*	?	.	.	.
COc1cccc(C2c3cccn3-c3ccccc3N2C=NC(C)(C)C)c1 (stereo unspecified)	.	22.5	.	.	.	.
Nc1c(N(CCC2=CCCCC2)C(=O)Cc2ccc(F)cc2)c(=O)[nH]c(=O)n1Cc1ccccc1	-24.7%	-16.3	-16.2%	-17.6%	-15.5%	?
COc1ccc(N2CCN(CCCn3c(=S)[nH]c4ncccc4c3=O)CC2)cc1	.	?	18.4%	4.11µM*	.	?
COc1ccccc1N=Nc1nc(-c2ccccc2)c(-c2ccccc2)[nH]1	i	4.4	-2.8%	?	14.5%	?
Cc1cc(Oc2ccc(C(C)(C)C)cc2)nc(N2CCOCC2)n1	.	3.4	?	-22.5%	-12.8%	5.01µM*
CCCc1c(-c2ccccc2Br)ncn1Cc1ccccc1OC	-18.3%	-72.8*	?	.	-16.6%	.
Cc1ccc(SCC(=O)NCC2COc3ccccc3O2)cc1 (stereo unspecified)	-21.5%	-64.7*	4.3%	-17.1%	-23.7%	8.7%
O=C(c1ccco1)N1N=C2CCCCCC2C1(O)C(F)(F)F (stereo unspecified)	-5.0%	-65.8*	?	-14.3%[46.1 µM]	-12.9%	8.4%[46.1 µM]
COC(=O)c1ccc(NS(=O)(=O)c2cc3c4c(c2)CCN4C(=O)CC3)cc1	-13.6%	-32.2	21.0%	-13.7%[46.1 µM]	-9.8%	-1.3%
Cc1cccc(C(=O)Nc2ccc(C(=O)OCc3cc(=O)n4c(C)csc4n3)cc2)c1	-1.9%	1.9	18.6%	.	-17.7%	-17.4%[46.1 µM]
CCc1ccc(-n2nc(C)c3c(C)cc(=O)n(CC(=O)NCc4ccc(C)cc4)c32)cc1	-14.5%	21.3	2.3%	.	9.1%	2.9%[46.1 µM]
COc1cc(-c2noc(C)c2/C=C/c2ccc(N)cc2)cc(OC)c1OC	?	-83.3*	-3.3%	.	?	.
